Laboratory results reported in PubChem BioAssay AID1159580 (chemical genetic matrix, 2015).
“And” between values parts separate entries of the source, which are not always exact repeats. Equal values may be shown once. In all, about 5,500 compounds went through this assay and about 2,000 (36%) were called active. Not shown: some 18% with an inconclusive outcome. Rule as the data show it: active = normalized growth mostly below about 0.91 (no sharp cut-off); inconclusive = no clear call, values can overlap the other calls; inactive = mostly above about 0.92. The list shows a part of the results. Some compounds were tested as several samples or in several runs, with calls that do not always agree.

Assay: chemical genetic growth profiling, strain panel (AID 1159580);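 also: tested at 20 µM; growth read once vehicle control cultures reached saturation at 30 °C; 1 = growth at the plate median or of vehicle wells; lower values mean less growth of the strain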
Conditions: growth OD
[1] = S. cerevisiae deletion strains, locus YAL013W, strain DEP1, stronger effect = lower value
[2] = S. cerevisiae deletion strains, locus YAL040C, strain CLN3, stronger effect = lower value
[3] = S. cerevisiae deletion strains, locus YBR229C, strain ROT2, stronger effect = lower value
[4] = S. cerevisiae deletion strains, locus YCL061C, strain MRC1 (second series), stronger effect = lower value
[5] = S. cerevisiae deletion strains, locus YDL101C, strain DUN1, stronger effect = lower value
[6] = S. cerevisiae deletion strains, locus YDR150W, strain NUM1, stronger effect = lower value
[7] = S. cerevisiae deletion strains, locus YDR363W, strain ESC2, stronger effect = lower value
[8] = S. cerevisiae deletion strains, locus YEL061C, strain CIN8, stronger effect = lower value
[9] = S. cerevisiae deletion strains, locus YER002W, strain NOP16, stronger effect = lower value
[10] = S. cerevisiae deletion strains, locus YGR078C, strain PAC10, stronger effect = lower value
[11] = S. cerevisiae deletion strains, locus YGR229C, strain SMI1, stronger effect = lower value
[12] = S. cerevisiae deletion strains, locus YHR030C, strain SLT2, stronger effect = lower value
[13] = S. cerevisiae deletion strains, locus YJR043C, strain POL32, stronger effect = lower value
[14] = S. cerevisiae deletion strains, locus YJR075W, strain HOC1, stronger effect = lower value
[15] = S. cerevisiae deletion strains, locus YKL190W, strain CNB1, stronger effect = lower value
[16] = S. cerevisiae deletion strains, locus YLR039C, strain RIC1, stronger effect = lower value
[17] = S. cerevisiae deletion strains, locus YLR262C, strain YPT6, stronger effect = lower value
[18] = S. cerevisiae deletion strains, locus YMR263W, strain SAP30, stronger effect = lower value
[19] = S. cerevisiae deletion strains, locus YMR307W, strain GAS1, stronger effect = lower value
[20] = S. cerevisiae deletion strains, locus YNL128W, strain TEP1, stronger effect = lower value
[21] = S. cerevisiae deletion strains, locus YNL153C, strain GIM3, stronger effect = lower value
[22] = S. cerevisiae deletion strains, locus YNL175C, strain NOP13, stronger effect = lower value
[23] = S. cerevisiae deletion strains, locus YNL197C, strain WHI3, stronger effect = lower value
[24] = S. cerevisiae deletion strains, locus YNL224C, strain SQS1, stronger effect = lower value
[25] = S. cerevisiae deletion strains, locus YNL322C, strain KRE1, stronger effect = lower value
[26] = S. cerevisiae deletion strains, locus YOR083W, strain WHI5 (second series), stronger effect = lower value
[27] = S. cerevisiae deletion strains, locus YPL055C, strain LGE1, stronger effect = lower value
[28] = S. cerevisiae deletion strains, locus YPL241C, strain CIN2, stronger effect = lower value

## COc1ccccc1N1CCNCC1
[1]
  normalized growth: 1.01 (inactive) and 0.975 (inactive)
[2]
  normalized growth: 0.965 (inactive)
S. cerevisiae deletion strains, locus YBR021W, strain FUR4, stronger effect = lower value
  normalized growth: 1.01 (inactive)
[3]
  normalized growth: 1.01 (inactive)
S. cerevisiae deletion strains, locus YCL029C, strain bik1, stronger effect = lower value
  normalized growth: 1.03 (inactive)
[4]
  normalized growth: 0.993 (inactive)
S. cerevisiae deletion strains, locus YDL035C, strain GPR1, stronger effect = lower value
  normalized growth: 1.01 (inactive)
S. cerevisiae deletion strains, locus YDL074C, strain BRE1, stronger effect = lower value
  normalized growth: 1.01 (inactive)
[5]
  normalized growth: 1 (inactive)
S. cerevisiae deletion strains, locus YDL134C, strain PPH21, stronger effect = lower value
  normalized growth: 1.01 (inactive)
S. cerevisiae deletion strains, locus YDL185W, strain tfp1, stronger effect = lower value
  normalized growth: 1.03 (inactive)
S. cerevisiae deletion strains, locus YDL192W, strain arf1, stronger effect = lower value
  normalized growth: 1.03 (inactive)
S. cerevisiae deletion strains, locus YDR101C, strain arx1, stronger effect = lower value
  normalized growth: 1.02 (inactive)
[6]
  normalized growth: 1 (inactive) and 0.996 (inactive)
S. cerevisiae deletion strains, locus YDR162C, strain NBP2, stronger effect = lower value
  normalized growth: 1.01 (inactive)
S. cerevisiae deletion strains, locus YDR318W, strain mcm21, stronger effect = lower value
  normalized growth: 1.03 (inactive)
[7]
  normalized growth: 0.962 (inactive)
S. cerevisiae deletion strains, locus YDR388W, stronger effect = lower value
  normalized growth: 1.03 (inactive)
S. cerevisiae deletion strains, locus YDR502C, strain sam2, stronger effect = lower value
  normalized growth: 1.02 (inactive)
[8]
  normalized growth: 1.01 (inactive)
[9]
  normalized growth: 0.99 (inactive)
S. cerevisiae deletion strains, locus YER110C, stronger effect = lower value
  normalized growth: 1.03 (inactive)
S. cerevisiae deletion strains, locus YER155C, strain BEM2, stronger effect = lower value
  normalized growth: 1.01 (inactive)
S. cerevisiae deletion strains, locus YER167W, strain BCK2, stronger effect = lower value
  normalized growth: 1.03 (inactive)
S. cerevisiae deletion strains, locus YGL078C, strain dbp3, stronger effect = lower value
  normalized growth: 1.02 (inactive)
S. cerevisiae deletion strains, locus YGL086W, strain mad1, stronger effect = lower value
  normalized growth: 1.02 (inactive)
S. cerevisiae deletion strains, locus YGL248W, strain PDE1, stronger effect = lower value
  normalized growth: 1.01 (inactive)
[10]
  normalized growth: 1 (inactive)
S. cerevisiae deletion strains, locus YGR135W, strain pre9, stronger effect = lower value
  normalized growth: 1.02 (inactive)
[11]
  normalized growth: 0.999 (inactive)
S. cerevisiae deletion strains, locus YGR252W, strain gcn5, stronger effect = lower value
  normalized growth: 1.05 (inactive)
[12]
  normalized growth: 0.999 (inactive)
S. cerevisiae deletion strains, locus YHR079C, strain IRE1 (second series), stronger effect = lower value
  normalized growth: 1.03 (inactive)
S. cerevisiae deletion strains, locus YHR094C, strain hxt1, stronger effect = lower value
  normalized growth: 1.03 (inactive)
S. cerevisiae deletion strains, locus YHR129C, strain ARP1, stronger effect = lower value
  normalized growth: 1 (inactive)
S. cerevisiae deletion strains, locus YHR200W, strain rpn10, stronger effect = lower value
  normalized growth: 1.03 (inactive)
S. cerevisiae deletion strains, locus YIL066C, strain RNR3, stronger effect = lower value
  normalized growth: 1.01 (inactive)
S. cerevisiae deletion strains, locus YIL073C, strain SPO22, stronger effect = lower value
  normalized growth: 1.12 (inactive)
S. cerevisiae deletion strains, locus YIL125W, strain kgd1, stronger effect = lower value
  normalized growth: 1.02 (inactive)
S. cerevisiae deletion strains, locus YIR030C, strain dcg1, stronger effect = lower value
  normalized growth: 1.04 (inactive)
S. cerevisiae deletion strains, locus YJL095W, strain BCK1, stronger effect = lower value
  normalized growth: 1 (inactive)
S. cerevisiae deletion strains, locus YJL134W, strain LCB3, stronger effect = lower value
  normalized growth: 0.999 (inactive)
S. cerevisiae deletion strains, locus YJL168C, strain set2, stronger effect = lower value
  normalized growth: 1.04 (inactive)
S. cerevisiae deletion strains, locus YJL187C, strain SWE1 (second series), stronger effect = lower value
  normalized growth: 1.01 (inactive)
[13]
  normalized growth: 1.01 (inactive)
[14]
  normalized growth: 0.969 (inactive) and 0.984 (inactive)
S. cerevisiae deletion strains, locus YKL009W, strain mrt4, stronger effect = lower value
  normalized growth: 0.986 (inactive)
S. cerevisiae deletion strains, locus YKL068W, stronger effect = lower value
  normalized growth: 1.01 (inactive)
S. cerevisiae deletion strains, locus YKL085W, strain MDH1 (second series), stronger effect = lower value
  normalized growth: 1.04 (inactive)
S. cerevisiae deletion strains, locus YKL085W, strain MDH1, stronger effect = lower value
  normalized growth: 1.04 (inactive)
[15]
  normalized growth: 0.994 (inactive)
S. cerevisiae deletion strains, locus YKR001C, strain vps1, stronger effect = lower value
  normalized growth: 1.04 (inactive)
[16]
  normalized growth: 1.05 (inactive)
S. cerevisiae deletion strains, locus YLR058C, strain SHM2, stronger effect = lower value
  normalized growth: 1.01 (inactive)
S. cerevisiae deletion strains, locus YLR102C, strain apc9, stronger effect = lower value
  normalized growth: 1.04 (inactive)
[17]
  normalized growth: 1.06 (inactive)
S. cerevisiae deletion strains, locus YLR268W, strain sec22, stronger effect = lower value
  normalized growth: 1.02 (inactive)
S. cerevisiae deletion strains, locus YLR330W, strain CHS5, stronger effect = lower value
  normalized growth: 1 (inactive)
S. cerevisiae deletion strains, locus YLR342W, strain FKS1 (second series), stronger effect = lower value
  normalized growth: 1.01 (inactive)
S. cerevisiae deletion strains, locus YLR371W, strain rom2, stronger effect = lower value
  normalized growth: 1.03 (inactive)
S. cerevisiae deletion strains, locus YLR418C, strain cdc73, stronger effect = lower value
  normalized growth: 1.04 (inactive)
S. cerevisiae deletion strains, locus YML016C, strain PPZ1, stronger effect = lower value
  normalized growth: 1.01 (inactive)
S. cerevisiae deletion strains, locus YML032C, strain rad52, stronger effect = lower value
  normalized growth: 1.03 (inactive)
S. cerevisiae deletion strains, locus YML124C, strain tub3, stronger effect = lower value
  normalized growth: 1.02 (inactive)
S. cerevisiae deletion strains, locus YMR078C, strain ctf18, stronger effect = lower value
  normalized growth: 1.04 (inactive)
S. cerevisiae deletion strains, locus YMR223W, strain ubp8, stronger effect = lower value
  normalized growth: 1.03 (inactive)
[18]
  normalized growth: 0.997 (inactive) and 0.985 (inactive)
[19]
  normalized growth: 0.992 (inactive) and 1 (inactive)
S. cerevisiae deletion strains, locus YNL067W, strain RPL9B, stronger effect = lower value
  normalized growth: 1 (inactive)
[20]
  normalized growth: 1.01 (inactive)
[21]
  normalized growth: 0.987 (inactive) and 1.27 [resistant] (active)
[22]
  normalized growth: 0.992 (inactive)
[23]
  normalized growth: 1.02 (inactive)
[24]
  normalized growth: 0.994 (inactive)
S. cerevisiae deletion strains, locus YNL233W, strain BNI4, stronger effect = lower value
  normalized growth: 1.02 (inactive)
S. cerevisiae deletion strains, locus YNL250W, strain rad50, stronger effect = lower value
  normalized growth: 1.05 (inactive)
S. cerevisiae deletion strains, locus YNL271C, strain bni1, stronger effect = lower value
  normalized growth: 1.04 (inactive)
S. cerevisiae deletion strains, locus YNL298W, strain CLA4, stronger effect = lower value
  normalized growth: 1.05 (inactive)
S. cerevisiae deletion strains, locus YNL307C, strain MCK1, stronger effect = lower value
  normalized growth: 1.05 (inactive)
[25]
  normalized growth: 1.01 (inactive) and 0.972 (inactive)
S. cerevisiae deletion strains, locus YNR052C, strain pop2, stronger effect = lower value
  normalized growth: 1.03 (inactive)
S. cerevisiae deletion strains, locus YOL006C, strain TOP1, stronger effect = lower value
  normalized growth: 0.997 (inactive)
S. cerevisiae deletion strains, locus YOL012C, strain htz1
  normalized growth: 0.807 (inactive)
S. cerevisiae deletion strains, locus YOL147C, strain pex11, stronger effect = lower value
  normalized growth: 1.02 (inactive)
S. cerevisiae deletion strains, locus YOR061W, strain CKA2, stronger effect = lower value
  normalized growth: 1.01 (inactive)
S. cerevisiae deletion strains, locus YOR069W, strain VPS5, stronger effect = lower value
  normalized growth: 0.997 (inactive)
[26]
  normalized growth: 1 (inactive)
S. cerevisiae deletion strains, locus YOR136W, strain idh2, stronger effect = lower value
  normalized growth: 1.03 (inactive)
S. cerevisiae deletion strains, locus YOR144C, strain elg1, stronger effect = lower value
  normalized growth: 1.03 (inactive)
S. cerevisiae deletion strains, locus YOR184W, strain ser1, stronger effect = lower value
  normalized growth: 1.05 (inactive)
S. cerevisiae deletion strains, locus YOR316C, strain cot1, stronger effect = lower value
  normalized growth: 1.03 (inactive)
[27]
  normalized growth: 1.03 (inactive) and 0.983 (inactive)
[28]
  normalized growth: 1.01 (inactive)
S. cerevisiae deletion strains, locus YPR119W, strain clb2, stronger effect = lower value
  normalized growth: 1.02 (inactive)
S. cerevisiae deletion strains, locus YPR141C, strain kar3, stronger effect = lower value
  normalized growth: 1.03 (inactive)
S. cerevisiae deletion strains, locus YPR163C, strain tif3, stronger effect = lower value
  normalized growth: 1.03 (inactive)
S. cerevisiae deletion strains, locus YPR167C, strain met16, stronger effect = lower value
  normalized growth: 1.03 (inactive)
S. cerevisiae deletion strains, strain wtn01, stronger effect = lower value
  normalized growth: 1.01 (inactive)
S. cerevisiae strains, strain wild type, stronger effect = lower value
  normalized growth: 1.01 (inactive)

## COc1ccccc1N1CCN(Cc2ccc(F)cc2)CC1
[1]
  normalized growth: 1.02 (inactive)
[3]
  normalized growth: 0.993 (inactive)
S. cerevisiae deletion strains, locus YCL061C, strain MRC1, stronger effect = lower value
  normalized growth: 1 (inactive)
[5]
  normalized growth: 0.992 (inactive)
[6]
  normalized growth: 1.02 (inactive)
[8]
  normalized growth: 1.01 (inactive)
[10]
  normalized growth: 1.01 (inactive)
[12]
  normalized growth: 1.06 (inactive)
S. cerevisiae deletion strains, locus YHR087W, strain rtc3, stronger effect = lower value
  normalized growth: 1.01 (inactive)
S. cerevisiae deletion strains, locus YJL187C, strain SWE1, stronger effect = lower value
  normalized growth: 1.02 (inactive)
[13]
  normalized growth: 1.01 (inactive)
[14]
  normalized growth: 0.983 (inactive)
[15]
  normalized growth: 1.02 (inactive)
[16]
  normalized growth: 0.987 (inactive)
S. cerevisiae deletion strains, locus YLR058C, strain SHM2 (second series), stronger effect = lower value
  normalized growth: 1.02 (inactive)
S. cerevisiae deletion strains, locus YLR085C, strain ARP6, stronger effect = lower value
  normalized growth: 1.04 (inactive)
[17]
  normalized growth: 1.01 (inactive)
S. cerevisiae deletion strains, locus YML094W, strain GIM5, stronger effect = lower value
  normalized growth: 1 (inactive)
S. cerevisiae deletion strains, locus YMR219W, strain ESC1, stronger effect = lower value
  normalized growth: 1.01 (inactive)
[18]
  normalized growth: 1.01 (inactive)
[20]
  normalized growth: 1.02 (inactive)
[21]
  normalized growth: 0.997 (inactive)
S. cerevisiae deletion strains, locus YNL298W, strain CLA4 (second series), stronger effect = lower value
  normalized growth: 1.05 (inactive)
[25]
  normalized growth: 1 (inactive)
S. cerevisiae deletion strains, locus YNR030W, strain Alg12, stronger effect = lower value
  normalized growth: 1.04 (inactive)
[27]
  normalized growth: 1 (inactive)
[28]
  normalized growth: 0.998 (inactive)
S. cerevisiae deletion strains, locus YPR135W, strain CTF4, stronger effect = lower value
  normalized growth: 1 (inactive)

## c1ccc2c(N3CCNCC3)cccc2c1
[2]
  normalized growth: 1.03 (inactive)
[4]
  normalized growth: 1 (inactive)
[6]
  normalized growth: 0.994 (inactive)
[7]
  normalized growth: 0.999 (inactive)
[9]
  normalized growth: 1.01 (inactive)
[10]
  normalized growth: 0.993 (inactive)
[11]
  normalized growth: 1.02 (inactive)
[19]
  normalized growth: 0.99 (inactive)
[21]
  normalized growth: 0.991 (inactive)
[22]
  normalized growth: 1.01 (inactive)
[23]
  normalized growth: 0.997 (inactive)
[24]
  normalized growth: 1.01 (inactive)
[25]
  normalized growth: 1.01 (inactive)
[26]
  normalized growth: 1 (inactive)
[27]
  normalized growth: 1.02 (inactive)
[28]
  normalized growth: 1 (inactive)
